Measurements published in PubChem BioAssay AID493175 (National Center for Advancing Translational Sciences (NCATS), 2011).
Inconclusive results are not listed. Unmarked numbers belong to inactive results. Calls come from the whole dose curve; as a rule, active = well fitted curve in the direction sought with a large enough effect; inconclusive = small, poorly fitted or top-dose-only effect, or another doubt; inactive = no such curve, though single readings can be large or run the other way.

What follows are compounds tested against Luciferin 4-monooxygenase (Photinus pyralis) (UniProt P08659) (assay: miR-21 counterscreen using purified firefly luciferase). Details: purified P. pyralis luciferase, luminescence; series mostly up to 57.5 µM; activity change, negative = inhibition: at the top concentration.
Sequence of Luciferin 4-monooxygenase (Photinus pyralis) (P08659 whole entry, looked up): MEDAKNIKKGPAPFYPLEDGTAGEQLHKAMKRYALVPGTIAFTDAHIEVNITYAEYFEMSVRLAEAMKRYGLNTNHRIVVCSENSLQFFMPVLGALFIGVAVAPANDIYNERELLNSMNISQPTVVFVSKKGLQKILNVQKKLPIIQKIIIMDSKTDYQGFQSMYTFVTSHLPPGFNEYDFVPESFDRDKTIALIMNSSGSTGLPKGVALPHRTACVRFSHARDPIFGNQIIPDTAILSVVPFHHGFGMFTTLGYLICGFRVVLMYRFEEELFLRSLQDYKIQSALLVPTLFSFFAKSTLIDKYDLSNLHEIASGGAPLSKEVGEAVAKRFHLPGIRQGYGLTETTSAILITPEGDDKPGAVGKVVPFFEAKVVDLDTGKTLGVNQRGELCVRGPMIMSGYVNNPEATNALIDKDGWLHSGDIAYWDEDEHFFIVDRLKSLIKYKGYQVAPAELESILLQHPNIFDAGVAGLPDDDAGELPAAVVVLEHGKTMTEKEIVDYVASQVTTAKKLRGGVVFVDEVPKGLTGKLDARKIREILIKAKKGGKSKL
Text: MLPCN Grant: 1 R21 NS059478-01 Assay Provider: Qihong Huang, The Wistar Institute NCGC Assay Overview: MicroRNAs (miRNAs) are endogenously encoded small (~20-25 nucleotides), nonprotein-coding RNAs that are involved in post-transcriptional repression of target messenger RNAs (mRNAs) (Le and Hannon, 2004). Estimated to be involved in the regulation of 30% of all protein-coding mRNAs (Filipowicz et al., 2008), miRNAs play a significant role in many biological processes including cellular differentiation and tissue development (Ghildiyal and Zamore, 2009). […] Compounds active in the miR-21 FLuc assay were clustered using Leadscope and active chemical series were prioritized based on chemical properties, potential for medicinal chemistry optimization, and SAR. Within each chemical series, representative compounds were re-acquired to test for activity in a secondary assay based on the quality of their CRC, efficacy, and potency. This secondary assay to determine if compounds active in the miR-21 FLuc assay were just luciferase inhibitors. Compounds found active in both the miR-21 FLuc and purified FLuc assays are considered as false positives. Keywords: NIH Roadmap, MLPCN, MLSMR, qHTS, miR-21, firefly luciferase, FLuc, miRNA.
NCGC Assay Protocol Summary: Reagents: 50mM Tris acetate, pH 7.5; 10mM Mg acetate; 10uM D-luciferin (Sigma #L9504); 10uM ATP; 0.01% Tween-20; 0.05% BSA; 10nM P. pyralis luciferase (Sigma #L9506) Control compounds used were two known firefly luciferase inhibitors (compounds (2) and (5) in Auld et al., 2010), and DMSO. Assay Summary: Three microliters containing firefly luciferase substrates in buffer (final concentrations: 50mM Tris acetate, pH 7.5, 10mM Mg acetate, 0.01% Tween-20, 0.05% BSA, 10uM D-luciferin, and 10uM ATP) are dispensed into each well of a Greiner white, solid-bottom 1536-well format plate using a flying reagent dispenser (FRD). These assay plates were then treated with 23nL of compound or DMSO using a Kalypsys pin tool, which allows for delivery of a 6-point interplate titration of each compound to the assay plate (quantitative HTS), with a final compound concentrations ranging from approximately 60 µM to 7pM. One microliter of firefly luciferase in […] Tris-acetate buffer was then delivered by FRD to each well for a final enzyme concentration of 10nM. Luciferase activity was then measured using a ViewLux CCD imager (PerkinElmer), with an average exposure time of 2-30 seconds (2X binning, medium/high gain).
With `O=C(CSc1nnc(-c2ccc(O)cc2)o1)Nc1ccccc1Br` the “activity change, negative = inhibition” value was 4.86%.
With `COc1ccc(-n2nnc(-c3nc(-c4cccs4)no3)c2N)cc1OC` the “activity change, negative = inhibition” value was -9.69%.
`COc1ccc(OCC(=O)Nc2ccc(-c3nc4cc(Cl)ccc4o3)cc2)cc1` was tested, and the “activity change, negative = inhibition” value was -3.29%.
For `CC(C)(C)c1ccc(NC(=O)CSc2nnc(-c3n[nH]c4ccccc34)o2)cc1`, the “activity change, negative = inhibition” value was -19.9%.
With `CC(=O)Nc1nc2c(C)cc(NC(=O)C3CCCCC3)cc2s1` the “activity change, negative = inhibition” value was -12.1%.
In the case of `Cc1nnc(SCc2nc(N)nc(Nc3ccccc3)n2)s1`, the “activity change, negative = inhibition” value was -25.9%.
With `O=C(Nc1nnc(S(=O)(=O)N2CCCC2)s1)c1ccc(F)cc1` the “activity change, negative = inhibition” value was -3.57%.
In the case of `COc1ccc(-c2csc(NC(=O)COC(=O)c3ccc(Br)o3)n2)cc1`, the “activity change, negative = inhibition” value was 0.739%.
For `Fc1ccccc1CSc1nnc(-c2cnccn2)n1Cc1ccco1`, the “activity change, negative = inhibition” value was -4.71%.
With `CCS(=O)(=O)c1ncc(Cl)c(C(=O)N(Cc2ccccc2)c2ccc(OC)cc2)n1` the “activity change, negative = inhibition” value was -13.7%.
`Fc1cccc(Cl)c1CSc1nnc2ccccn12` was tested, and the “activity change, negative = inhibition” value was -17.8%.
`O=C(CSc1nnc(-c2ccccn2)o1)Nc1cccc(Cl)c1` was tested, and the “activity change, negative = inhibition” value was -13.8%.
In the case of `COc1ccccc1Nc1nn2c(=O)c3ccc(C(=O)NCCc4ccccc4)cc3nc2s1`, the “activity change, negative = inhibition” value was -1.8%.
In the case of `COc1ccc(OCC(=O)Nc2cc(-c3nc4ccccc4s3)ccc2C)cc1`, the “activity change, negative = inhibition” value was -18.9%.
For `CSc1nsc(SCC(=O)Nc2ccc(F)cc2F)n1`, the “activity change, negative = inhibition” value was -4.78%.
With `Cc1c(-c2nc(-c3ccc(C(F)(F)F)cc3)no2)n(C)oc1=O` the “activity change, negative = inhibition” value was 6.33%.
With `COc1ccc(C(=O)Nc2nnc(C(C)C)s2)cc1OC` the “activity change, negative = inhibition” value was -16.5%.
With `Cn1c(=O)[nH]c2cc(-c3noc(-c4ccc(F)cc4)n3)ccc21` the “activity change, negative = inhibition” value was -17.8%.
In the case of `COc1ccccc1CNC(=O)CCC1N=C2c3ccccc3N=C(SCc3cccc(Cl)c3)N2C1=O` (stereo not given), the “activity change, negative = inhibition” value was -1.95%.
`CC(C)C(=O)Nc1nc2c(s1)CC(C(C)(C)C)CC2` (stereo not given) was tested, and the “activity change, negative = inhibition” value was -17.6%.
With `Cc1ccc(NC(=O)Cn2nnc(-c3nc(-c4ccc(Cl)cc4)no3)c2N)cc1C` the “activity change, negative = inhibition” value was 1.35%.
With `CC(C)(C)C1CCc2nc(NC(=O)Cc3cn4ccsc4n3)sc2C1` (stereo not given) the activity change, negative = inhibition was 0.54% [at 2.3 µM].
With `COc1ccc(-c2nnc(SCC(=O)Nc3cccc(F)c3)s2)cc1` the “activity change, negative = inhibition” value was -12.9%.
With `CC(C)COc1ccc(C(=O)Nc2cc(-c3ccccc3)no2)cc1` the “activity change, negative = inhibition” value was -23.7%.
In the case of `Cc1ccc(-n2nnc(-c3nc(-c4cccs4)no3)c2N)cc1C`, the “activity change, negative = inhibition” value was -14.9%.
`Cc1cc(C)cc(NC(=O)CSc2nnc(-c3ccccc3C)o2)c1` was tested, and the “activity change, negative = inhibition” value was -8.21%.
For `COc1ccc(Nc2cc(C(=O)NCCCN3CCN(c4ccc(OC)cc4)CC3)c3ccccc3n2)cc1`, the “activity change, negative = inhibition” value was -6.17%.
For `Cc1ccc(C(=O)Nc2ccc3c(c2)N(C)C(=O)c2ccccc2S3)cc1F`, the “activity change, negative = inhibition” value was 1.83%.
For `C/C(=N\NC(=O)c1cccs1)c1ccncc1`, the “activity change, negative = inhibition” value was -17.6%.
In the case of `COc1ccc(NC(=O)CSc2nc(SC)ns2)c(OC)c1`, the “activity change, negative = inhibition” value was -4.09%.
`CS(=O)(=O)n1nc(-c2ccc(Cl)cc2)nc1SCc1ccccc1` was tested, and the “activity change, negative = inhibition” value was -8.68%.
In the case of `Cc1cccc(N2CCN(C(=O)C3CCN(c4ncnc5c4nc4n5CCCCC4)CC3)CC2C)c1` (stereo not given), the “activity change, negative = inhibition” value was -15.3%.
`Cc1c(-c2nnc(SCC(=O)Nc3ccccc3F)o2)nnn1-c1ccc(F)cc1` was tested, and the “activity change, negative = inhibition” value was -20%.
For `Cc1cccc(-c2nsc(SCC(=O)Nc3ccc4c(c3)OCO4)n2)c1`, the “activity change, negative = inhibition” value was -20.1%.
For `COc1ccc(CNc2n[nH]c(-c3ccco3)n2)cc1OC`, the “activity change, negative = inhibition” value was -7.47%.
For `COc1ccccc1NC(=O)c1sc2nc3c(cc2c1N)CN(Cc1ccccc1)CC3`, the “activity change, negative = inhibition” value was -1.23%.
`CN(C)c1ccc(CNc2nc(-c3ccco3)nn2S(C)(=O)=O)cc1` was tested, and the “activity change, negative = inhibition” value was 1.82%.
`COc1cccc(NC(=O)CSc2nnc(-c3cccs3)o2)c1` was tested, and the “activity change, negative = inhibition” value was -3.97%.
`COc1cccc(C(=O)Nc2ccc3nc(N4CCN(c5ncccn5)CC4)cc(C)c3c2)c1OC` was tested, and the “activity change, negative = inhibition” value was -18.1%.
In the case of `COc1cc(-c2nc3cnccn3c2Nc2ccc(C(C)C)cc2)ccc1O`, the “activity change, negative = inhibition” value was -1.34%.
